From PubChem BioAssay
Most compounds without a hit are left out; they make up all but 4.8% or so of the library.
NR1D1 modulator: modulators of Rev-erb alpha DNA binding, primary screen, biochemical, FITC-DNA, fluorescence polarization, uHTS; Rev-erbα–FITC-DNA binding, 90 min; activity, % at 10 µM; 370,000 compounds, 0.79% hits; AID 1259318, 2017;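 active means activity above about 14%, limit read from the data; passing the limit was not always enough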;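 further: 0% = DMSO wells with 35 nM protein and 100% = DMSO wells with 750 nM protein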
DAX1 inh-1: DAX1 (NR0B1) inhibitors, primary screen, cell-based, HEK293, Gal4-DAX1, luciferase luminescence. HEK293 Gal4-DAX1 luciferase reporter. inhibition, % at 6.75 µM. 340,000 compounds, 0.99% hits;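 active means inhibition above the mean over all tested compounds plus 3 SD, cut at about 4.2% in these data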;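 further: 0% = DAX1-transfected cells with DMSO and 100% = empty-vector control cells with DMSO; inhibition shows as a rise in luminescence from relieved DAX1 repression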
Target sequence (P51843 207-470 limits assumed): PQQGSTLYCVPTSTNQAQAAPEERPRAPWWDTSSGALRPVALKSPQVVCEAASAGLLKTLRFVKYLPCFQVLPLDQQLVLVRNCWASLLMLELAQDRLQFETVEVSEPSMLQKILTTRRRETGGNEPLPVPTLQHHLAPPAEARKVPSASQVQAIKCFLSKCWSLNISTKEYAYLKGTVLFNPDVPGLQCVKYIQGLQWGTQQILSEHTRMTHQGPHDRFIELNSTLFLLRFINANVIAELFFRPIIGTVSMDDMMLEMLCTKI
hcDAF12 agonist: H. contortus DAF-12 nuclear receptor activators, primary screen, cell-based, luminescence, HEK293, lit1-tk-luc reporter. HEK293 hcDAF-12 lit1-tk-luc reporter; 0% DMSO, 100% Δ7-dafachronic acid. activation, % at 6.8 µM. 370,000 compounds, 1.4% hits;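 active means activation above the mean of all tested compounds plus 3 SD, cut at about 5.5% in these data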;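 further: 100% = response to 3 µM Δ7-dafachronic acid high control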
hgDAF12 agonist: H. glycines DAF-12 receptor agonists, primary screen, cell-based, luminescence, HEK293, GAL4 fusion, UAS-luciferase | Nuclear hormone receptor DAF-12 (Heterodera glycines), GAL4 fusion | HEK293 GAL4-hgDAF12 UAS-luciferase reporter, agonist luminescence; normalized to butyrate control | activation, % at 6.8 µM | 370,000 compounds, 1.8% hits;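 active means activation above a cutoff set at the mean of all screened compounds plus 3 SD, cut at about 10% in these data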;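 further: 0% = DMSO wells and 100% = sodium butyrate wells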
ssDAF12 agonist: S. stercoralis DAF-12 nuclear receptor activators, primary screen, cell-based, luminescence, HEK293, GRIP1 co-expression, lit1-tk-luc; activation, % at 6.8 µM; 370,000 compounds, 1% hits; HEK293 ssDAF-12/GRIP1 lit1-tk-luc reporter; % of 3 µM dafachronic acid response;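 active means activation above the mean over all tested compounds plus 3 SD, cut at about 0.9% in these data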;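 further: 0% = DMSO-only wells and 100% = 3 µM delta7-dafachronic acid wells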
DAX1 inh-2: DAX1 (NR0B1) inhibitors on StAR promoter, primary screen, cell-based, luminescence, SF-1 (NR5A1), full-length DAX-1; HEK293T StAR-luciferase reporter, SF-1/DAX-1 repression relief; inhibition, % at 6.8 µM; 370,000 compounds, 1.1% hits;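 active means inhibition above the mean over all tested compounds plus 3 SD, cut at about 3.6% in these data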;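 further: 0% = DAX-1 cells with DMSO and 100% = cells lacking DAX-1 with DMSO; higher inhibition means more luminescence from relief of DAX-1 repression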
* = called active by the depositor; · = no result shown.

SMILES	NR1D1 modulator	DAX1 inh-1	hcDAF12 agonist	hgDAF12 agonist	ssDAF12 agonist	DAX1 inh-2
CC[C@H](C(=O)Nc1ccccc1N1CCCC1)c1ccccc1	6	·	-2	2	-1	-1
Cc1c2ccccc2nc2c(F)c(N(C)C)c(F)c(F)c12	-2	-1	5.8*	2	0	0
COCCCNC(=O)c1c[nH]c2ccc(S(=O)(=O)N3CCC4(CC3)OCCO4)cc2c1=O	4	0	-2	-2	-1	0
COc1ccccc1NC(=O)CCC(=O)N/N=C(/C)c1ccc(C)cc1	-2	8.4*	1	-1	-1	0
CC1=C(C)NC(=S)SC1	1	1	5.6*	-1	-1	0
O=C(O)c1ccc(-c2ccccn2)s1	8	1	2	2	-1	1
C=CCC12C=C(OC)C(=O)C(C1=O)C1c3ccccc3CC12 (stereo not given)	0	·	1	1	-1	0
Cc1cc(C)c(C)c(S(=O)(=O)N2CCN(C)CC2)c1C	4	8.9*	-2	3	0	0
O=C(Nc1ccc(N2CCCCC2)cc1)c1ccc2ccccc2n1	4	5.5*	4	9	-1	1
O=C(c1cnn(-c2ccccc2)c1)c1cc(F)ccc1O	1	3	4	7	0	1
CCOC(=O)[C@@]12CN(C(=O)OC(C)(C)C)CC=C1N(Cc1ccc(OC)cc1)C(=O)[C@H]2CC(=O)NCc1cccc(C(F)(F)F)c1	3	·	-1	-4	-1	0
O=c1oc(-c2cc3ccccc3o2)nc2sc3c(c12)CCCC3	6	1	1	0	4.2*	0
Cc1cc(O)cc(=O)n1-c1cccc(C(F)(F)F)c1	4	·	-1	0	-1	-1
COCC(C)NC(=O)c1cc2cccc([N+](=O)[O-])c2[nH]1 (stereo not given)	-3	1	3	4	0	-1
CNc1nnc(-c2ccc(OC)cc2)s1	-4	5.3*	2	11*	-1	2
CCSc1nnc(NC(=O)c2ccccc2C)s1	-3	4	2	13*	-1	4.4*
CCCCNC(=O)Nc1nnc(-c2ccc(OCC)cc2)o1	-1	5.5*	1	1	-1	0
c1ccc(-c2nnc(-c3ccccn3)nn2)nc1	-2	3	4	13*	0	3
COc1ccc(C2=Nc3ccccc3N(C(=O)c3ccc(C(F)(F)F)cc3)C2C(=O)NCc2ccccc2)cc1 (stereo not given)	13	·	-1	2	-1	1
O=C(Oc1cccc(-c2cnc3ccccc3n2)c1)c1ccco1	1	3	6.5*	10	1	2
CC(C)NC(=O)c1cccc(NC(=O)CC2SC(N3CCCCC3)=NC2=O)c1 (stereo not given)	0	1	1	-1	0	-1
O=S(=O)(c1ccc(F)cc1)N1CCN(c2ccccn2)CC1	0	0	3	1	1.6*	0
CCOC(=O)[C@@]12CCCC3=C1N(CCC3)C(=O)[C@H]2CC(=O)NCCC(C)C	5	·	-1	1	-2	-1
COc1cccc2oc3ccc(C#Cc4ccccn4)cc3c(=O)c12	-4	2	3	11*	0	3
COC(=O)[C@H](CC(C)C)N(CCc1cn(Cc2ccccc2)nn1)S(=O)(=O)c1ccc(F)cc1Br	11	·	-2	-1	-2	0
SMILES	NR1D1 modulator	DAX1 inh-1	hcDAF12 agonist	hgDAF12 agonist	ssDAF12 agonist	DAX1 inh-2
CC1(Cc2cc(Cl)ccc2C(F)(F)F)C(=O)Nc2ccc(-c3ccc(F)c(Cl)c3)cc21 (stereo not given)	7	·	1	0	-2	0
S=C(NN=C(c1ccccc1)c1ccccn1)N(Cc1ccccn1)Cc1ccccn1	-11	-5	-4	-9	-2	-7
COc1ccc(C=Nn2c(-c3ccc(F)cc3)n[nH]c2=S)cc1OCc1ccccc1	-4	·	0	2	-2	0
O=[N+]([O-])c1cccc(-c2ccc(C(=S)N3CCN(c4ccccc4)CC3)o2)c1	3	·	-1	1	-1	-1
CC(C)N1C(=O)CN(C2CCCCCC2)C(=O)C1c1ccccc1F (stereo not given)	-3	3	1	11*	-1	1
CCc1ccc(CCNC(=O)OCCCN2CCC3(CCC(C)CC3)C2=O)cc1 (stereo not given)	7	·	-4	0	-2	-2
NS(=O)(=O)c1ccc(Nc2nc3ccccc3nc2NS(=O)(=O)c2cccc([N+](=O)[O-])c2)cc1	2	5.0*	-1	1	-1	0
COC(=O)c1ccc(CC(=O)c2nc3ccccc3s2)cc1	3	-1	4	1	1.0*	1
Cc1ccccc1S(=O)(=O)N1CCCc2nc(-c3ccccc3)ccc21	1	·	-2	1	-1	0
Cc1ccc(N=Nc2c(C)[nH]n(C(N)=S)c2=O)cc1	-11	2	3	6	1.0*	1
O=C(/C=C/c1ccc(OC2CSC2)cc1)c1ccc(Cl)cc1	-1	2	5.6*	2	-1	0
CSc1cccc(NC(=S)N(CCC(C)C)C(C)c2ccncc2)c1 (stereo not given)	-1	4.7*	0	3	-1	0
CC(=O)Nc1ccc(-c2nc3cc(Cl)ccc3o2)cc1	-4	5.5*	6	11*	1	3
CCOC(=O)[C@]12CCCC=C1N(Cc1ccc(OC)cc1)C(=O)[C@@H]2CC(=O)NCc1cccc2ccccc12	1	·	-3	-3	-1	-1
COc1ccc(CCNC(=O)c2ccccc2Cl)cc1OC	-3	-1	-2	0	-1	0
CC(C)C[C@H]1CNC(=S)N1CC1CCN(CCC2CCCC2)CC1	0	-1	0	3	-1	3
COc1ccc(-c2ccc(SCC(=O)NC3CCCC3)nn2)cc1	-6	4.4*	1	2	-1	0
CC(C)Oc1ccc(N2CC(C(=O)Nc3ccc4c(c3)OCO4)CC2=O)cc1 (stereo not given)	3	4	1	-1	1.4*	0
Cc1cc(C)c(-c2nc3ccccc3s2)[nH]1	-3	-1	6.3*	2	0	1
